16 compounds from PubChem BioAssay can be followed below.

Assay [1] can be described thus: hESC survival regulators, cell-based (AID 493140; call rule not given here;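 further: cells exposed to compounds for four days before counting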). The note with it: human embryonic stem cell survival screen; stronger effect = higher value.
Assay [2] is described as follows: liver-stage malaria parasite growth inhibition, primary screen, cell-based, HepG2, luciferase luminescence, HepG2 viability (AID 624349).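 Further: 100% = mean of DMSO negative control wells on the same plate.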 The note with it: P. berghei liver stage in HepG2, luciferase luminescence, concentration not given here; parasite load remaining: stronger effect = lower value; viability: measured here: HepG2 viability without parasites.
The nature of assay [3]: sensitizers of A549 cells to miR-34 induction, primary screen, imaging, A549 dox-inducible miR-34, nuclei and caspase counts (AID 1347080;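 active means compounds whose cell count with miR-34 switched on is under 0.7 times the count with it off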). The note with it: A549 miR-34 inducible, Hoechst nuclei count, 48 h.
A short description of assay [4]: survival rescue of mitochondrial mutant cells in low glucose, primary screen, MELAS cybrids, Rieske KO mouse fibroblasts, CellTiter-Glo (AID 1508586;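 active means mean z-score across replicates of 1.96 or higher in either the MELAS or the Rieske mutant cell line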;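 further: z relative to plate mean and SD of compound and empty wells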). (In general: ATP-based viability assays read luminescence as a measure of living cells.)
Setting [5] is: stronger effect = lower value, cell number ratio, induced over uninduced.
Setting [6] is: measured here: relative caspase fold change +Dox/-Dox.
Where [7] appears, read: measured here: total cells with miR-34 induction, stronger effect = lower value.
Where [8] appears, read: measured here: total cells without miR-34 induction.
The mark [9] stands for this setting: MELAS cybrid survival, CellTiter-Glo 48 h, stronger effect = higher value.
Where [10] appears, read: Rieske KO mouse fibroblast survival, CellTiter-Glo 72 h.

The structures appear in SMILES notation. Several values for one entry are separate records, joined by “and”; a condition that tells them apart may be missing. Identical values can stand only once. Activity calls are given as the source filed them. Unless noted, no stated cut-off is given here; in the data, active means parasite load remaining mostly below about 12% (no sharp cut-off); inactive means mostly above about 10%.

The viability is a read-out of living cells in per cent, often relative to untreated cells.

Take `CCC(=O)OCC(=O)C1(OC(=O)CC)[C@H](C)C[C@H]2[C@H]3[C@H]([C@@H](O)C[C@@]21C)[C@@]1(C)C=CC(=O)C=C1C[C@H]3Cl` (stereo partly drawn): in assay [1], the survival was 4.33 (inactive). For the same compound, the parasite load remaining in assay [2] was 104% (inactive). In addition, the viability in assay [2] was 97.3%. For the same compound, the results for the fold change in assay [3] (setting [5]) and in assay [3] (setting [6]) were 0.785 (inactive) and 1.32, respectively. Also, the figures for the cell count in assay [3] (setting [7]) and in assay [3] (setting [8]) were 6260 and 7980, respectively. Further, the z-score was 0.535 (inactive) in assay [4] (setting [9]) and 0.903 in assay [4] (setting [10]).

Turning to `CN[C@@H]1[C@H](O[C@H]2[C@H](O[C@@H]3[C@@H](O)[C@H](O)[C@@H](N=C(N)N)[C@H](O)[C@H]3N=C(N)N)O[C@@H](C)[C@]2(O)CO)O[C@@H](CO)[C@H](O)[C@H]1O`, the survival in assay [1] is 13.1 (inactive). Besides, in assay [2], the parasite load remaining was 58.9% (inactive) and 103% (inactive). In addition, the viability in assay [2] is 51% and 87.7%. The values for the fold change in assay [3] (setting [5]) and in assay [3] (setting [6]) were 0.925 (inactive) and 1.1, respectively. Besides, the values for the cell count in assay [3] (setting [7]) and in assay [3] (setting [8]) were 9160 and 9910, respectively. The z-score was -0.905 (inactive) in assay [4] (setting [9]) and -0.0139 in assay [4] (setting [10]).

On to `CN/C(=C/[N+](=O)[O-])NCCSCc1csc(CN(C)C)n1`, for which the parasite load remaining in assay [2] is 74.7% (inactive). In assay [2], the viability came to 97.8%. For the same compound, the results for the fold change in assay [3] (setting [5]) and in assay [3] (setting [6]) were 0.889 (inactive) and 0.967, respectively. In addition, the values for the cell count in assay [3] (setting [7]) and in assay [3] (setting [8]) were 9080 and 10200, respectively. For the same compound, the z-score is 0.561 (inactive) in assay [4] (setting [9]) and -0.45 in assay [4] (setting [10]).

With `CC(C)(C)NC[C@@H](O)COc1cccc2c1CCCC2=O`, the survival in assay [1] is 6.25 (inactive). Moreover, the parasite load remaining in assay [2] was 94.5% (inactive). Besides, in assay [2], the viability was 97%. The fold change was 0.911 (inactive) in assay [3] (setting [5]) and 1.14 in assay [3] (setting [6]). In addition, the cell count in assay [3] (setting [7]) was found to be 9750; in assay [3] (setting [8]) it was 10700. Further, the z-score in assay [4] (setting [9]) is 0.547 (inactive); in assay [4] (setting [10]), 0.0254.

Take `C[C@@H]1C[C@H]2[C@@H]3C[C@H](F)C4=CC(=O)C=C[C@]4(C)[C@@]3(Cl)[C@@H](O)C[C@]2(C)[C@H]1C(=O)COC(=O)C(C)(C)C`: the survival in assay [1] was 4.25 (inactive). In assay [2], the parasite load remaining is 85.6% (inactive). Besides, in assay [2], the viability worked out at 86.4%. Moreover, the fold change is 0.917 (inactive) in assay [3] (setting [5]) and 0.704 in assay [3] (setting [6]). For the same compound, the cell count amounted to 6960 in assay [3] (setting [7]) and 7580 in assay [3] (setting [8]). Besides, the z-score is -0.991 (inactive) in assay [4] (setting [9]) and -0.15 in assay [4] (setting [10]).

`CC(=O)O[C@]1(C(C)=O)CC[C@H]2[C@@H]3C=C(C)C4=CC(=O)CC[C@@H]4[C@H]3CC[C@@]21C`: the parasite load remaining in assay [2] was 85.6% (inactive). Moreover, the viability in assay [2] worked out at 73.5%. Moreover, the fold change was 0.942 (inactive) in assay [3] (setting [5]) and 0.745 in assay [3] (setting [6]). Also, the cell count turned out to be 8790 in assay [3] (setting [7]) and 9330 in assay [3] (setting [8]). Further, the z-score in assay [4] (setting [9]) was -0.763 (inactive); in assay [4] (setting [10]) it was -0.219.

Consider `C=CC[N@@+]12CC[C@]34c5ccccc5N5/C=C6\C7N(/C=C(\C53)[C@@H](C[C@@H]41)/C(=C/CO)C2)c1ccccc1[C@@]71CC[N@@+]2(CC=C)C/C(=C\CO)[C@@H]6C[C@@H]12` (stereo partly drawn), for which, in assay [2], the parasite load remaining is 122% (inactive). In addition, the viability in assay [2] was found to be 74.4%. For the same compound, the fold change in assay [3] (setting [5]) was 0.909 (inactive); in assay [3] (setting [6]), 0.771. The cell count in assay [3] (setting [7]) was found to be 9290; in assay [3] (setting [8]) it was 10200. The z-score was 0.0835 (inactive) in assay [4] (setting [9]) and -0.352 in assay [4] (setting [10]).

Regarding `CN(C)CC/C=C1\c2ccccc2CSc2ccccc21`, in assay [2], the parasite load remaining is 36.7% (inactive). Also, the viability in assay [2] is 110%. The fold change was 0.831 (inactive) in assay [3] (setting [5]) and 1.19 in assay [3] (setting [6]). Further, the cell count worked out at 6880 in assay [3] (setting [7]) and 8280 in assay [3] (setting [8]). Further, the z-score in assay [4] (setting [9]) was -0.0112 (inactive); in assay [4] (setting [10]) it was -0.183.

For the compound `Cc1c(Cl)cccc1Nc1ncccc1C(=O)O`, the parasite load remaining in assay [2] is 71.2% (inactive). For the same compound, in assay [2], the viability came to 70.4%. The fold change in assay [3] (setting [5]) was 0.943 (inactive); in assay [3] (setting [6]), 0.763. Moreover, the results for the cell count in assay [3] (setting [7]) and in assay [3] (setting [8]) were 9020 and 9560, respectively. Further, the z-score in assay [4] (setting [9]) was 0.72 (inactive); in assay [4] (setting [10]), 0.0323.

On to `CCOC1O[C@H]([C@@H](COCc2ccccc2)OCc2ccccc2)[C@H](OCc2ccccc2)[C@H]1O` (stereo partly drawn), for which the parasite load remaining in assay [2] was 66.9% (inactive). In assay [2], the viability was found to be 70.5%. The fold change is 0.904 (inactive) in assay [3] (setting [5]) and 0.887 in assay [3] (setting [6]). Besides, the cell count was determined as 8110 in assay [3] (setting [7]) and 8970 in assay [3] (setting [8]). Moreover, the z-score is -0.366 (inactive) in assay [4] (setting [9]) and 0.506 in assay [4] (setting [10]).

On to `CN[C@H]1[C@@H](O)[C@H](O[C@H]2[C@@H](O)[C@@H](OC3OC(CN)=CCC3N)[C@H](N)C[C@@H]2N)OC[C@@]1(C)O` (stereo partly drawn), for which the parasite load remaining in assay [2] is 95.5% (inactive). In addition, in assay [2], the viability is 113%. Also, the results for the fold change in assay [3] (setting [5]) and in assay [3] (setting [6]) were 0.885 (inactive) and 1.15, respectively. For the same compound, the cell count in assay [3] (setting [7]) came to 9450; in assay [3] (setting [8]), 10700. Further, the z-score in assay [4] (setting [9]) is 0.354 (inactive); in assay [4] (setting [10]), 0.0602.

Regarding `NC[C@H]1O[C@H](OC2[C@@H](N)C[C@@H](N)[C@H](O)[C@H]2O[C@@H]2O[C@H](CO)[C@@H](O)[C@H]2O)[C@H](N)[C@@H](O)[C@@H]1O` (stereo partly drawn), the parasite load remaining in assay [2] is 77.5% (inactive). The viability in assay [2] came to 92.8%. The fold change in assay [3] (setting [5]) was 1.02 (inactive); in assay [3] (setting [6]), 0.629. Besides, the results for the cell count in assay [3] (setting [7]) and in assay [3] (setting [8]) were 9070 and 8900, respectively. The z-score in assay [4] (setting [9]) was -0.509 (inactive); in assay [4] (setting [10]), 0.171.

On to `CC(=O)N[C@@H](CC(=O)N[C@H](CCC(=O)O)C(=O)O)C(=O)O`, for which the parasite load remaining in assay [2] was 91.6% (inactive). Moreover, the viability in assay [2] was determined as 69.1%. Further, the fold change was 0.929 (inactive) in assay [3] (setting [5]) and 1.02 in assay [3] (setting [6]). Also, the cell count in assay [3] (setting [7]) worked out at 9500; in assay [3] (setting [8]), 10200. Besides, the results for the z-score in assay [4] (setting [9]) and in assay [4] (setting [10]) were 0.603 (inactive) and 0.146, respectively.

`C=CC1=C(C(=O)O)N2C(=O)[C@@H](NC(=O)/C(=N\OCC(=O)O)c3csc(N)n3)[C@H]2SC1`: the parasite load remaining in assay [2] is 141% (inactive). Further, the viability in assay [2] was 105%. Besides, the fold change is 0.851 (inactive) in assay [3] (setting [5]) and 1.38 in assay [3] (setting [6]). Besides, the cell count stood at 8960 in assay [3] (setting [7]) and 10500 in assay [3] (setting [8]). The z-score in assay [4] (setting [9]) was 0.308 (inactive); in assay [4] (setting [10]), 0.0804.

For `CCC(=O)[C@@]1(C)[C@H](C)C[C@H]2[C@@H]3CCC4=CC(=O)C=C[C@]4(C)[C@H]3[C@@H](O)C[C@@]21C`, in assay [1], the survival is 5.08 (inactive). For the same compound, the parasite load remaining in assay [2] is 104% (inactive). In addition, the viability in assay [2] was 73.1%. Besides, the fold change in assay [3] (setting [5]) is 0.901 (inactive); in assay [3] (setting [6]) it was 0.845. Besides, the cell count in assay [3] (setting [7]) was 7190; in assay [3] (setting [8]), 7980. The z-score in assay [4] (setting [9]) is -0.53 (inactive); in assay [4] (setting [10]), 0.51.

As for `CC[C@@]1([C@@H]2O[C@@H]([C@H]3O[C@@](O)(CO)[C@H](C)C[C@@H]3C)C[C@@H]2C)CC[C@H]([C@]2(C)CC[C@]3(C[C@H](O)[C@@H](C)[C@@H]([C@@H](C)[C@@H](OC)[C@H](C)C(=O)O)O3)O2)O1` (stereo in doubt), the parasite load remaining in assay [2] was -0.09% (active). Also, in assay [2], the viability was found to be 93.8%. Further, the figures for the fold change in assay [3] (setting [5]) and in assay [3] (setting [6]) were 0.901 (inactive) and 1.01, respectively. Besides, the cell count stood at 2780 in assay [3] (setting [7]) and 3090 in assay [3] (setting [8]). Moreover, the values for the z-score in assay [4] (setting [9]) and in assay [4] (setting [10]) were -2.78 (inactive) and -1.77, respectively.
